# The campaign covered roughly 420,000 compounds. About 64,000 (15%) were called active. Not shown: some 27% with an inconclusive outcome. The list is a sample of the results. Values without a mark were called inactive. Calls come from the whole dose curve; as a rule, active = well fitted inhibition curve with a large enough effect; inconclusive = small, poorly fitted or top-dose-only effect; inactive = flat fitted curve, though single readings scatter.
# Test: qHTS for Inhibitors of human tyrosyl-DNA phosphodiesterase 1 (TDP1): qHTS in cells in absence of CPT; note: nearly all actives have a fitted effect of over 55% in size
# Conditions: DT40 Tdp1-/- hTDP1 cells, no CPT, ATP luminescence, 48 h; activity change, negative = growth inhibition: at 46.2 µM (top of the series)
# In short: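 Growth kinetics read by CellTiter-Glo luminescence after ≥48 hr at 37 °C. Cells: DT40 Tdp1-/- stably carrying human TDP1, 400 per well, compound exposure in the absence of CPT (DMSO vehicle).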
# % is set by controls: 0 for no effect and ±100 for the full control effect; potency is the fitted concentration of half-maximal effect.
Structure (SMILES),Potency,"activity change, negative = growth inhibition"
CCOC(=O)c1c(NC(=O)COc2cc(C)ccc2C(C)C)sc(C)c1C,–,-16.8%
CC/C(=N/Nc1ccccc1)c1cnnc(SC)n1,–,8.67%
COc1cccc(C(=O)Nc2ccc3nc4n(c(=O)c3c2)CCCCC4)c1,20.6 µM (active),–
O=P(O)(CP(=O)(c1ccccc1)c1ccccc1)c1ccccc1O,–,5.16%
COCCNC(=O)c1ccc2nc(Cc3ccc(OC)c(OC)c3)oc2c1,–,0.0783%
CN(CC(=O)NCc1ccc(Cl)cc1)S(=O)(=O)c1cccs1,–,-22.6%
Cc1ccc(CN(C(=O)c2ccccc2[N+](=O)[O-])c2ccccn2)cc1,11.6 µM (active),–
O=C(CCN1C(=O)C2CCCCC2C1=O)Nc1ccc(OC(F)F)cc1 (stereo unspecified),–,-2.98%
CC1CCN(C(=O)CCc2nnc3ccc(NCc4ccco4)nn23)CC1,–,-6.36%
COc1ccc(C(=O)NCC(c2ccc(N(C)C)cc2)N2CCc3ccccc32)c(OC)c1 (stereo unspecified),20.6 µM (active),–
O=C1/C(=C/c2ccc(F)cc2)SC(=S)N1CCCC(=O)N1CCCCC1CCO (stereo unspecified),25.9 µM (active),–
CCOc1c(OC)cc(C2C(C#N)=C(N)Oc3n[nH]c(-c4ccncc4)c32)cc1OC (stereo unspecified),–,-6.03%
CCc1ccc(NC2Nc3cc(C)nn3S2)cc1 (stereo unspecified),–,-0.765%
CN(Cc1ccccc1)S(=O)(=O)c1ccc(F)c(C(=O)Nc2cccc(Cl)c2Cl)c1,–,-21.5%
CCOC(=O)C(NC(C)=O)C(=O)Nc1ccc(OC)cc1 (stereo unspecified),–,-3.87%
COc1ccc(-c2csc(NC(=O)CCCc3cccs3)n2)cc1,–,-3.64%
Cc1ccc(/C=N/NC(=O)C2=NNC(c3ccccc3)(c3ccccc3)C2)c(O)c1,4.11 µM (active),–
COc1ccc(C(=O)CCC(=O)Nc2cccnc2)c(OC)c1,–,-29.8%
CCc1ccccc1NC(=O)CSc1nnc([C@@H](NC(=O)OC(C)(C)C)C(C)C)o1,–,-11%
O=C(COC(=O)CN1C(=O)C2CCCCC2C1=O)Nc1ccc(F)c(F)c1F (stereo unspecified),–,10.7%
O=C(CSc1ccc([N+](=O)[O-])cn1)Nc1ccc(N2CCOCC2)c(Cl)c1,–,-0.829%
COCCCNC(=O)Cc1ccc(-n2c(C)nc3cccnc32)cc1,–,-5.57%
CC(C)CNS(=O)(=O)c1ccc(C(=O)Nc2ccc3c(c2)OCO3)cc1,–,-21.9%
CC1O[C@@H](OC2C(O)C(C)O[C@H](OC(=O)[C@]34CCC(C)(C)C[C@H]3C3=CCC5[C@@]6(C)CC(O)C(O[C@@H]7OC(CO)C(O)[C@@H](O)[C@@H]7O)[C@@](C)(C(=O)O)C6CC[C@@]5(C)[C@]3(CO)CC4)C2O[C@H]2OC(C)[C@@H](O[C@@H]3OCC(O[C@@H]4OC(CO)C(O)[C@H](O)C4O)[C@@H](O)[C@@H]3O)[C@H](O)C2O)C(O)C(O)C1O (stereo partly specified),–,-0.939%
CC(=O)C[C@@H](O)CC(=O)[C@H]1OC(=O)CCCCCCc2ccccc21,–,-9.45%
COc1ccc(C2OC(CCc3ccccc3)Cc3[nH]c(=S)[nH]c(=O)c32)cc1 (stereo unspecified),18.4 µM (active),–

Structure (SMILES),Potency,"activity change, negative = growth inhibition"
O=C(NC(=O)N1CCSCC1)c1c(Cl)cccc1Cl,–,-12%
NN=C(NN=Cc1ccccc1)c1ccccc1,20.6 µM (active),–
O=C(NCCN1CCOCC1)c1cccc(S(=O)(=O)Nc2ccc(F)cc2)c1,–,-15.8%
O=C(CN1C(=O)COc2ccccc21)NCCN1CCc2ccccc2C1,–,4.11%
Cc1ccc(OCCNC(=O)CNC(=O)c2ccc(C)c(C)c2)cc1,–,-9.12%
Cn1cc(C2OC(=O)c3ccccc32)c2ccccc21 (stereo unspecified),–,-28.3%
COC(=O)C[n+]1cccc2ccccc21,–,-21.6%
Cc1ccc(CN(CC(=O)NC2CCCCC2)C(=O)c2csnn2)cc1,–,-12%
O=C(Cc1cccs1)NCc1cccc(C(F)(F)F)c1,–,-13.7%
CC(C)=C(NC(=O)c1ccco1)C(=O)NCCc1nc2ccccc2[nH]1,–,-3.68%
CC1(C(=O)NS(=O)(=O)c2ccccc2)CCN1C(=O)Cc1ccc(-c2ccccc2)cc1 (stereo unspecified),–,-0.605%
O=C1CCC(=O)N(c2ccccc2)N1,–,-6.87%
O=S(=O)(NCc1cccnc1)c1ccc(Cl)nc1,–,-17.2%
O=C(CSC(=S)N1CCCCC1)c1c(F)cccc1F,8.2 µM (active),–
O=C(Nn1cnc2ccccc2c1=O)c1ccccc1,–,0.973%
O=C1c2ccccc2C(=O)N1c1ccccc1S(=O)C(F)(F)F (stereo unspecified),–,5.16%
O=S(=O)(/C=C/c1ccccc1)NCCc1ccccn1,–,1.82%
CCOC(=O)N1CCC(NC(=O)CCc2cn(C)c3ccccc23)CC1,–,-15.3%
COc1ccc(-c2nnc(SC(C)C(=O)NC3CC3)o2)cc1 (stereo unspecified),–,12.8%
CCOCCCNC(=O)c1cn(CC)c2ccc(S(=O)(=O)N3CCc4ccccc4C3)cc2c1=O,16.4 µM (active),–
CCOC(=O)c1cc2c(=O)n3ccccc3nc2n(CC2CCCO2)c1=NC(=O)c1ccc(C(C)(C)C)cc1 (stereo unspecified),–,-2.39%
N#Cc1c(N)nc2c3c(sc(=N)c2c1N)NC(=O)CC3c1ccccc1Cl (stereo unspecified),13 µM (active),–
O=C(NC1CCCCC1)n1c(=O)oc2cc(S(=O)(=O)N3CCCCC3)ccc21,inactive,–
O=C(CNc1ccccc1N1CCCC1=O)Nc1cc(Cl)ccc1-n1cncn1,–,-5.65%
COc1ccc(-n2nnnc2SCC(=O)NCc2cccs2)cc1,–,4.79%

# — PubChem BioAssay AID686978 (National Center for Advancing Translational Sciences (NCATS), 2013)
